Screening data from PubChem BioAssay.
ATG4B inhibitor – blocks human ATG4B protease cleavage of LC3 substrate; 0.51% of 340,000 active; inhibition, % at 8.33 µM; Q9Y4P1; AID 504462; ATG4B cleavage of LC3-PLA2, NBD-HPC fluorescence, 1 h
VLA-4 inh – inhibition in a human VLA-4 binding assay | AID 2557 | VLA-4 expressing cells, ligand binding flow cytometry | P13612 | 0.2% of 330,000 active | inhibition, % (about 7 µM as worked out from the volumes in the protocol); in the data active = inhibition above about 50%
PKA-R2B activ – activators of human PKA-R2B complex; 0.079% of 340,000 active; activation, % at 11.4 µM; AID 504700; PKA-R2B holoenzyme dissociation, Cy5-IP20 fluorescence polarization; R2B truncated from residue 108, S112A mutant; 0% DMSO only, 100% 113 µM cGMP;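 active = activation above a cutoff set at the mean over all compounds plus 3 SD, cut at about 18% in these data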;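 note: higher means more holoenzyme dissociation and a rise in polarization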
Target sequence (P31323 whole entry, looked up, other chains not shown, the tested form may be a part): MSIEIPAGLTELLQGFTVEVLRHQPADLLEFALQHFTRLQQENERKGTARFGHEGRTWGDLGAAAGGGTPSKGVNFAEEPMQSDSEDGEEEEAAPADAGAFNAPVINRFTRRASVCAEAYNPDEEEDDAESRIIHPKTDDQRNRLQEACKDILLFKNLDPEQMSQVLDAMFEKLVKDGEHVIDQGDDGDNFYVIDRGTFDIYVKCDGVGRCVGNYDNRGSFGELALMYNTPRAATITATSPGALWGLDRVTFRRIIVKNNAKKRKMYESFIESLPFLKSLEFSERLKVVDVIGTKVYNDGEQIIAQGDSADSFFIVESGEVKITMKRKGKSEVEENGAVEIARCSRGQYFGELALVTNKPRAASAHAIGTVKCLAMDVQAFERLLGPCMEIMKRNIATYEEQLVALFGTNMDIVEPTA
CendR NRP1 mod – NRP-1/CendR interaction modulation. O14786. FAM-RPARPAR peptide binding to NRP-1, fluorescence polarization. inhibition, % at 25 µM. 0.85% of 360,000 active. AID 602438;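 active = inhibition or corrected inhibition above about 18%, plus a signal ratio from 0.5 to 1.5, limit read from the data, passing the limit was not always enough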
PKA-R1A activ – activates the PKA-R1A holoenzyme complex; P00514+P68181; PKA-R1A dissociation, Cy5-IP20 fluorescence polarization; scaled: DMSO 0%, 113 µM cGMP 100%; activation, % at 11.4 µM; 0.083% of 340,000 active; AID 504707;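 active = percent activation above the mean of all tested compounds plus 3 SD, cut at about 19% in these data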;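 note: higher means more PKAc released from R1A so a rise in polarization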
VLA-4 allo CP – human VLA-4 allosteric modulation in cherry picked compounds. shares compounds with VLA-4 inh. U937 cells, HUTS-21 LIBS mAb binding, flow cytometry; LDV ligand present at threefold Kd. inhibition, % at 6.7 µM. 2% of 1,300 active;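 note: 0% = ligand without compound and 100% = no ligand background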
Numbers without * were called inactive; x = not tested or not shown. Rows were chosen to be rich in hits. Some 1.6% of all compounds tested hit in one or more screens of this group. Cut-off read from the data, not from the text of the source, unless noted: active = inhibition above about 40%; inactive = the rest.

SMILES | ATG4B inhibitor | VLA-4 inh | PKA-R2B activ | CendR NRP1 mod | PKA-R1A activ | VLA-4 allo CP
CCc1c(-c2ccc(OC)cc2)ncn1Cc1cccc(-c2ccccc2)c1 | x | x | x | -11 | x | x
O=C(Nc1ccccc1C(=O)NCc1ccco1)c1ccco1 | 1 | -7 | -2 | -13 | 3 | x
CC(OC(=O)CCN1C(=O)C2CC=CCC2C1=O)C(=O)Nc1cccc(C#N)c1 (stereo not drawn) | 3 | 9 | -10 | -1 | 10 | x
CCc1noc(C)c1C(=O)NNC(=O)c1ccccc1F | 7 | -3 | -12 | 0 | -12 | x
Cc1nc2c(OCc3cccc(Cl)c3)cccn2c1N(C)Cc1cccs1 | x | x | x | -12 | x | x
COc1ccc(OC)c(S(=O)(=O)NCC(c2ccco2)S(=O)(=O)c2ccccc2)c1 (stereo not drawn) | -8 | 76* | -1 | -3 | -9 | 0
CCOC(=O)COc1ccccc1/C=C\[N+](=O)[O-] | 3 | 50* | -1 | 2 | -9 | 43*
CC(=O)Nc1ccc(S(=O)(=O)NNC(=O)CCC(=O)Nc2cc(C)ccc2C)cc1 | -2 | -4 | 5 | 1 | 0 | x
Cc1ccc(S(=O)(=O)CCC(=O)OCc2ccc(S(=O)(=O)C(C)C)cc2)cc1 | -4 | 51* | -4 | 1 | -11 | 3
CCCNC(=O)Cn1c(=O)oc2cc(S(=O)(=O)N3CCCC3)ccc21 | -3 | 57* | -3 | 2 | 12 | -3
COc1cccc(-c2sc3ccc(OC)cc3c2-c2ccc(C(N)=O)cc2)c1 | 6 | 26 | -13 | 12 | 1 | x
CSCC(=O)NCC1(N(C)Cc2ccccc2)Cc2ccccc2C1 | -7 | 11 | -3 | -8 | 12 | x
COC(=O)c1ccc(N(CC(=O)NC2CCCC2)C(=O)c2ccc(C)s2)cc1 | 4 | -3 | -1 | 2 | 3 | x
O=C(c1ccoc1)N1CCCC(Nc2ccc(F)c(F)c2)C1 (stereo not drawn) | -1 | 12 | 7 | -2 | -1 | x
Cn1cnnc1SCC(=O)NC1CCCCC1 | 1 | 2 | -5 | 6 | -7 | x
Cc1ccc2nc(-c3cccc(Br)c3)c(Cc3ccccc3)n2c1 | x | x | x | -11 | x | x
Cc1ccccc1N=Nc1c(C)[nH]n(C(N)=S)c1=O | -2 | 0 | 0 | 1 | 6 | x
COC(=O)c1ccc(C(=O)NC2CCSc3ccccc32)cc1 (stereo not drawn) | -5 | 11 | 0 | 1 | 2 | x
O=C(c1ccc(Cl)cc1)c1cnc(-c2ccccc2)s1 | 1 | x | -11 | -4 | -11 | x
COC1=CC(=O)CC(C)C12Oc1c(Cl)c(OC)cc(OC)c1C2=O (stereo not drawn) | 6 | -7 | 2 | 0 | -7 | x
CC(OC(=O)Cn1cc(C(F)(F)F)ccc1=O)C(=O)N(C)c1ccccc1 (stereo not drawn) | 1 | 3 | -8 | 9 | -1 | x
Nn1nnc2ccccc21 | 2 | 56* | 3 | 1 | -8 | -3
CC(C)(C)S(=O)N1Cc2cc(C(=O)NCc3ccc(Oc4ccccc4)cc3)nc(-c3cccc(-c4cc5ccccc5o4)c3)c2[C@@H]1CCO (stereo partly drawn) | x | x | x | -12 | x | x
O=C(NCCCn1ccnc1)c1ccc(-c2ccccc2)cc1 | -4 | 45 | -5 | 5 | -7 | 0
COc1ccc(S(N)(=O)=O)cc1C(=O)NNC(=O)c1cccc(S(=O)(=O)N2CCOCC2)c1 | -12 | x | 6 | 6 | 1 | x
SMILES | ATG4B inhibitor | VLA-4 inh | PKA-R2B activ | CendR NRP1 mod | PKA-R1A activ | VLA-4 allo CP
COC(=O)c1ccccc1NC(=O)c1cc2ccccc2o1 | -8 | -17 | -14 | -6 | -7 | x
Cn1c(=O)c2[nH]c(CCCCCc3nc4ccccc4[nH]3)nc2n(C)c1=O | -22 | x | x | 2 | x | x
O=C(NCc1ccccc1)C1C(=O)Nc2ccccc2C(=O)N1c1ccc2c(c1)OCCO2 (stereo not drawn) | x | x | x | 8 | x | x
Cc1cc(C(=O)NNCc2ccccc2)no1 | 1 | 56* | 10 | -3 | 2 | 6
CC(OC(=O)C(C)N1C(=O)C2C3C=CC(C4CC34)C2C1=O)C(=O)c1ccccc1 (stereo not drawn) | -9 | 58* | -6 | -15 | -9 | -12
COc1ccc(-c2coc3c(C(=O)NCc4ccc(OC)c(OC)c4)cccc23)c(C)c1 | x | x | x | -8 | x | x
O=C1NCC(=O)N2CCC[C@@H]12 | -25 | 54* | -8 | -1 | -1 | 9
CCc1nc2ccc(C(=O)NCCN3CCNC3=O)cn2c1N(C)CCC(C)C | x | x | x | 3 | x | x
CN(C)C(=O)c1nc2ccc(Cl)cn2c1CN1CCCC(OCc2cccnc2)C1 (stereo not drawn) | 33 | 22 | 7 | 7 | 5 | x
NC(=O)COc1ccccc1/C=C1/SC(=O)N(CC(=O)N2CCc3ccccc3C2)C1=O | 6 | x | 3 | 4 | -6 | x
COc1ccc(S(=O)(=O)N2CCCC(C(=O)NCc3cccnc3)C2)cc1OC (stereo not drawn) | 0 | 51* | 8 | 0 | 2 | 2
CC1CC(=O)Nc2ccc([N+](=O)[O-])cc2N1C (stereo not drawn) | 5 | 7 | -13 | -1 | -5 | x
CC1CC(C)CN(S(=O)(=O)c2ccc(C(=O)OCC(=O)Nc3ccccc3)cc2)C1 (stereo not drawn) | x | x | 3 | 0 | 7 | x
COc1ccc(S(=O)(=O)CC(=O)c2cc(C)c(O)c(C)c2)cc1 | 1 | 50* | 10 | 4 | 9 | -10
CCC(C)C(NC(=O)C(N)CC(C)C)C(=O)NC(CCC(=O)OCc1ccccc1)C(N)=O (stereo not drawn) | -2 | 54* | -11 | 21 | -4 | 5
CCCc1nc2c3ccccc3ccn2c1Cc1ccc(OC)cc1C | x | x | x | -108 | x | x
CCCn1nnnc1SCC(=O)N1CCCC1 | -6 | 11 | -7 | -4 | -9 | x
Cn1ncc([N+](=O)[O-])c1C(=O)NC1CCCCC1 | 5 | -14 | 4 | 9 | -7 | x
CC1CN(C(=O)Cn2c(=O)oc3ccccc32)CC(C)O1 (stereo not drawn) | 4 | -9 | -1 | -5 | 3 | -15
Cc1ccc(CNC(=O)/C=C/[C@H]2O[C@@H](n3cc(C)c(=O)[nH]c3=O)C[C@@H]2O)o1 | x | x | x | -4 | x | x
Cc1c(CCC(=O)O)c(=O)oc2cc3occ(-c4ccc(F)cc4)c3cc12 | -1 | -12 | -6 | -22 | -1 | x
CCN(C(=O)CSc1nnc(-c2c[nH]c3ccccc23)n1C1CC1)C1CCS(=O)(=O)C1 (stereo not drawn) | -25 | -6 | 2 | 5 | -17 | x
